Most compounds without a hit are left out; they make up all but 3.5% or so of the library.
GPR151 ag = activates the human receptor GPR151 | Q8TDV0 | activation, % at 11.2 µM | AID 1508602 | PathHunter beta-arrestin GPR151 cells, luminescence | 1% of 650,000 active; in the data active means activation above about 4.9%;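 further: 0% = median of compound wells and 100% = cells with positive control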
TEAD-YAP block = TEAD-YAP interaction inhibition; AID 1259422; 1.4% of 640,000 active; HEK-TIYL cells, TEAD-Gal4/YAP UAS-luciferase luminescence; inhibition, % at 9.12 µM; in the data active means inhibition above about 32%;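 further: 0% = median of test compound wells and 100% = reference inhibitor wells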
FBW7 activator = activators of human E3 ligase FBW7 | Q969H0 | AlphaScreen FBW7–phospho-cyclin E peptide binding, activator screen | normalized activity (activation), % at 26.1 µM | 0.13% of 650,000 active | AID 1259310; in the data active means normalized activity above about 1.9%;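 further: purified mutant Fbw7 with reduced substrate affinity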
MITF primary = human MITF inhibition, primary screen; 0.91% of 650,000 active; O75030; AID 1259374; inhibition, % at 2.6 µM; AlphaScreen MITF homodimerization, bead proximity signal; in the data active means inhibition above about 50%;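 further: 0% = vehicle wells with protein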
Target sequence (O75030 whole entry, looked up): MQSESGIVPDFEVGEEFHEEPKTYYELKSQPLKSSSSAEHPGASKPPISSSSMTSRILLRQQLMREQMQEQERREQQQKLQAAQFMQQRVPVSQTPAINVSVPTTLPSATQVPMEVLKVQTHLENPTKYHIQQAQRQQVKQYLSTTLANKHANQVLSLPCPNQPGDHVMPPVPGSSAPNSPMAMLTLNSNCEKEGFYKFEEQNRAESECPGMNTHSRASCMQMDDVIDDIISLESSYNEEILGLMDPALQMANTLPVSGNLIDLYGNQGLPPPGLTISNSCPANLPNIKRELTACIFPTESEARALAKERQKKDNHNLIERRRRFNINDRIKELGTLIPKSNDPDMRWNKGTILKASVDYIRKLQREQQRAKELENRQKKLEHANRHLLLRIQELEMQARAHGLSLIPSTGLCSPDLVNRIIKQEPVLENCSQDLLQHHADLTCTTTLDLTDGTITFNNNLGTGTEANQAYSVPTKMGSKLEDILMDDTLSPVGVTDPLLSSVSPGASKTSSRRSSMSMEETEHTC
GPR151 conf act = confirmation of human GPR151 activators. 6,700 tested, under 10 active. shares compounds with GPR151 ag. GPR151 PathHunter beta-arrestin cells, luminescence, 90 min; % of EA-reagent control over plate median. activation, % at 11.2 µM;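 active means mean percent activation across replicates above the confirmation screen cutoff of 4.91%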
GPR119 ag = GPR119 activation, counter-screen for GPR151 activators | shares compounds with GPR151 ag | GPR119 PathHunter beta-arrestin cells, luminescence, 90 min; 0 = compound-well median, 100 = enzyme-acceptor control | activation, % at 11.2 µM | 0.3% of 6,700 active | AID 1508611;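 active means mean percent activation in the counterscreen above 29.09%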;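 further: counterscreen on off-target GPR119 to flag nonselective hits from the GPR151 activator screen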
The depositor's hits bear a star; . = not tested or not shown; ! = not confirmed by another sample.

SMILES	GPR151 ag	TEAD-YAP block	FBW7 activator	MITF primary	GPR151 conf act	GPR119 ag
O=C(CCCCCCN1C(=O)c2ccccc2C1=O)NN(c1ccccc1)c1ccccc1	6.2*	-3	0	9	1	6
COc1cccc2c1OCCCN(Cc1nc(Cc3ccccc3Cl)no1)C2	5.7*	-2	0	2	-1	-8
COc1ccc(/C=N/Nc2nnc3c(n2)[nH]c2ccc(Br)cc23)c(O)c1	0	-6	0	-3	.	.
CC1CCCC(NC(=O)C2N(C(C)CCc3ccccc3)C(=O)C3C(C(=O)Nc4ccc(Cl)cc4)C4C=CC32O4)C1C (configuration not stated)	0	-4	0	1	.	.
O=Nc1onc(-c2ccc([N+](=O)[O-])cc2)c1NO	1	10	0	-12	.	.
CCOc1cc(C(=O)Nc2sccc2C(=O)N2CCOCC2)cc(OCC)c1OCC	1	20	1	3	.	.
COC(=O)c1ccc(OC(=O)C2CC(=O)N(c3ccc(C)cc3C)C2)cc1 (configuration not stated)	5.0*	14	0	8	0	-10
O=c1c2cc3ccccc3cc2[nH]c(=S)n1Cc1ccco1	1	-4	0	4	.	.
O=C(NNC(=O)c1cc[n+]([O-])cc1)c1ccncc1	1	3	0	-7	.	.
COCCCNC(=O)c1ccc2c(c1)ncn2-c1ccc(F)cc1F	1	-19	0	-8	.	.
Cc1ccc(C(=O)OCC(=O)Nc2ccc(C#N)cc2)cc1S(=O)(=O)N1CCCCC1	-1	4	0	-3	.	.
COc1ccccc1/C=C1\C(=O)NC(=O)N(Cc2ccccc2)C1=O	0	2	-1	-11	.	.
COc1ccc(C(=O)N2CCN(Cc3ccc(Br)cc3)CC2)cc1	1	31	0	44	.	.
CC(C)(C)c1ccc(OCC(O)CS(=O)Cc2ccccc2)cc1 (configuration not stated)	5.4*	0	0	1	0	6
CC1(C)C(=O)Nc2ccccc2N1C(=O)COC(=O)c1ccc([N+](=O)[O-])o1	5.7*	3	0	-3	-1	1
Cc1nn(C)c(C)c1-c1nc(NCCCN2CCCC2=O)c2ncn(-c3ccccc3)c2n1	0	18	0	-7	.	.
COCCNC(=O)C1CCN(Cc2cc(OC)ccc2OC)CC1	-2	7	0	35	.	.
CCc1ccc(N2C(=O)C(Cl)=C(Nc3ccc(C(=O)N4CCCC4)cc3)C2=O)cc1	5.2*	18	0	8	0	-5
Nc1ccc2oc(-c3ccccc3Br)nc2c1	-1	25	1	6	.	.
Nc1cccc(-c2nc3ccc(Cc4ccc5nc(-c6cccc(N)c6)[nH]c5c4)cc3[nH]2)c1	7.0*	10	0	5	0	14
CNCCCC1c2ccccc2C=Cc2ccccc21	10*!	2	0	5	0	2
CCn1c(=NC(=O)c2ccco2)sc2cc3c(cc21)OCCO3	5.7*	-32	1	3	-1	-8
O=C(CSc1nc2ccc(Nc3nc(N4CCOCC4)nc(N4CCOCC4)n3)cc2s1)NC1CC1	9.3*	0	0	-1	1	12
CC(=O)Nc1cccc(NC(=O)c2cc([N+](=O)[O-])ccc2Cl)c1	0	18	1	14	.	.
CCOc1cc(CC(=O)N[C@@H](CC(C)C)c2ccccc2N2CCCCC2)ccc1C(=O)O	7.1*!	5	0	-4	0	12
SMILES	GPR151 ag	TEAD-YAP block	FBW7 activator	MITF primary	GPR151 conf act	GPR119 ag
COc1ccccc1NC(=O)N1CCC(C(=O)c2ccc(F)cc2)CC1	5.7*	1	0	-5	2	6
CC/C=C\C/C=C\C/C=C\C=C\C(O)C/C=C\C/C=C\CCC(=O)O (configuration not stated)	-2	.	.	3	.	.
Oc1ccc(/C=N/Nc2nnc3c(n2)[nH]c2ccccc23)cc1	-1	-31	0	23	.	.
CCOC(=O)c1cnc2ccc(C)cc2c1Nc1ccc(C(=O)O)cc1	1	-1	0	-3	.	.
CCOc1ccc(NC(=O)CSc2nc3ccccc3c(=O)n2NC(=O)c2ccccc2)cc1	-2	2	0	-32	.	.
C=CCNC(=O)CN1CCC(O)(c2ccccc2)CC1	-1	8	1	16	.	.
COc1ccc(OCc2nc3c4cc(OC)c(OC)cc4nc(=S)n3[nH]2)cc1	1	1	0	-1	.	.
CC1CCCN(C(=O)NC2(C(F)(F)F)Oc3ccccc3O2)C1 (configuration not stated)	5.7*	-15	0	7	1	7
O=C(COc1ccc([N+](=O)[O-])cc1)Nc1cccc2cccnc12	5.9*	5	0	-1	0	8
COC(=O)[C@@H]1CCCN1Cc1c(C(=O)N2CCOCC2)nc2c(C)cccn12	-1	3	0	-11	.	.
O=c1/c(=C\c2ccccc2)sc2nc(-c3ccccc3Cl)nn12	1	2	0	-8	.	.
O=C(N/N=C/c1ccc([N+](=O)[O-])cc1)c1ccc(Br)cc1	7.8*	-5	0	4	1	-2
Cc1nn(-c2ccccn2)c2c1C(=O)CC(C)(C)C2Br (configuration not stated)	5.8*	4	0	16	-1	-8
CCc1nc(N)c(C#N)c(-c2ccc([N+](=O)[O-])cc2)c1C	5.3*	-9	0	7	1	15
CCC(C)NC(=O)C1CCCN(S(=O)(=O)N2CCOCC2)C1 (configuration not stated)	8.8*	-1	0	6	0	0
CC(C)NC(=O)CSc1nc(-c2ccco2)cc(C(F)(F)F)n1	0	3	0	-9	.	.
O=C(c1nc2sccn2c1CNCCc1ccncc1)N1CCCCCCC1	0	3	0	-13	.	.
O=C(CSc1nc2ccccc2[nH]1)Nc1cc(Cl)ccc1Cl	11*	2	0	13	0	-7
CC(=O)c1cc(F)c(N2CCN(C(=O)c3cc(F)c(F)cc3[N+](=O)[O-])CC2)cc1C	5.3*	4	0	3	0	4
CN(C)c1ccc(CN2CCN(c3ncccn3)CC2)cc1	-2	2	0	34	.	.
CC1(C)CC(=O)C2=C(C1)N(c1cccc(Cl)c1)C(N)=C(C#N)C2c1ccc(F)cc1 (configuration not stated)	2	-13	0	1	.	.
Cc1nc(Nc2ccc(N(C)C)cc2)nc(Nc2ccc(N(C)C)cc2)c1[N+](=O)[O-]	10*	-11	0	2	1	9
COC1OC(CO)C(OCc2ccccc2)C(OC)C1NC(C)=O (configuration not stated)	0	-11	1	12	.	.
